Whole data set: some 9,900 sequences, median “r (bound/input frequency ratio)” near 0.7, cut for the highest 2% near 6.5. This is one part of a sample in which the highest values are shown more often than they occur.

B1: ENSMUSG00000090935.640|Synj2bp|188:194 (ssRNA)
RNA: GGGAGUUCUACAGUCCGACGAUCGCUUCGAUAUCCGCAUGCUAAGAAUAAAGUAUUUUCCUAGGACUACAUAGUUGGUAAAAGAGAAUCAUGAUUUAAACUCUGGACUAUGGAUGGCAGUAUCAGUAAUAUUCCCUCAUAGCUAGCAGUCCUCAUGCAAGGUCUCUGAACAAAAGCAACGUAUCACCUGCAAAUGCUUGGGUUUCAUCCCAUUCUUAUGGAGUGAGAUGACACACACCCAGCCAGCAACUCUGUCCUUCUAGGUAACUGGUUCAUGCUGAACCUUGAGAUUCACCACUGUCAGCUCUUGCGGUCGCACUAGUGUGGAAUUCUCGGGUGUCAAGG
B2: ENSMUSG00000032194.203|Kank2|47:51 (ssRNA)
RNA: GGGAGUUCUACAGUCCGACGAUCGCUUCGAUAUCCGCAUGCUACUGCACCUUUCUCUAACUGGGGUUCCUUUCUGGCCCCAGGAUCUCACACACGUUCGUGGGGGGAUUUUGUUGUUGUUUCUUUGUUUCUUUUCUUCAUAAAGAAGAAAAAGGAAACAACUUCUAGAUGUGCCUUGCGAUAGGGAGGACUUUGUCCUCUCAAGUCUCCCUGUCGUAUCCAGAUCACAGCUGAACCCACUGGGCCUUGGCGCCAAACCUCAGCAGGGCAGCAUUGAGACUCAUGGACUAAAGGAAAGUGUUCACUCUUGCGGUCGCACUAGUGUGGAAUUCUCGGGUGUCAAGG
B3: ENSMUSG00000004113.196|Cacna1b (ssRNA)
RNA: GGGAGUUCUACAGUCCGACGAUCGCUUCGAUAUCCGCAUGCUACUGGCUCCUCUGCUCAACCAAGUGCCUGAUCUCUGGCUCUGAGCAUCGUGGAUGAGGUACGGCCUCAGGAAGCAUCGGGUGGAUUGGGUGGGAGCUGCUCAGAGCAGCACGGGGGCUUGUGUCUUAGGGACAUUGACAGUGUCCAUCAGCAUGUCAGAGAAGCAGCUGUAGUGCCCGUGUUUCUCCCUGAGUCAUGGGUUCUGAAGAAGCCAGAGCGGCACAAUGCGUGCUUGCAUGAGGCACUUUCAGCCUUUUUAAAUCUCUUGCGGUCGCACUAGUGUGGAAUUCUCGGGUGUCAAGG
B4: ENSMUSG00000061578.342|Ksr2 (ssRNA)
RNA: GGGAGUUCUACAGUCCGACGAUCGCUUCGAUAUCCGCAUGCUAUGCCCUUAAGCUAGGGUCCUUCAAGCAUCCACAGACUUAGAGUGUGGUGGUAACAUGCUUGUAAUCCUGGCACUCUGGAGGCUGAGGCAGGAGGAUAACAAGUCUAGACUAUAUAUGAUUUCUGAGGGUCUGUUAGUGAAUAAGUACCUGGAUGACAUGGGACAAGUCCCAGCCUUCCCUGCUCCUGCGCUGCUCUUCCUCUUAUGGGAUAGGGUCUAGGUCAAAUGUCACCUCUUCACUCUUGCUCUUUCCUGACCUCCCUCUUGCGGUCGCACUAGUGUGGAAUUCUCGGGUGUCAAGG
B5: ENSMUSG00000028439.70|Fam219a|208:212 (ssRNA)
RNA: GGGAGUUCUACAGUCCGACGAUCGCUUCGAUAUCCGCAUGCUAAAGGCCAGGAGGCCAAAUGUAAGCGUUGGGUGAAGGGAUCACAGGGCCGGAAGGUUGGCCCCAGCCAGUGAAGCCAUGAAUCCCCCCCAAGCCCGGCUUGGAAAGGAAGGAAAGGGGUUUUGAGAAGAAAAGGAUCCAAGCAAUGGGGGCAGUUCUCACACCUCAGAGCCCCUCUCCCCAAACCCUGUGCCAGCCCAUAUACCUAUUACACAUUUCCCCUCAUCUCCAGAUGGGAAGCCUGGCAGCGCUGUCCAAAGGGACUCUUGCGGUCGCACUAGUGUGGAAUUCUCGGGUGUCAAGG
B6: ENSMUSG00000031028.478|Tub (ssRNA)
RNA: GGGAGUUCUACAGUCCGACGAUCGCUUCGAUAUCCGCAUGCUACUCUUUCUCCCAUGGUUCUGAGCAGGCGACUGUCAAGGAAGUGUGUUGUCAGUUCACUGGAGGAGGAGCUGAGAUGUGCACCCUUUUAAAUGAACAUGGGGUGGUGAUGGUGCCUUAACAAUCUUGACACUAAGGUGAAGCAAGCAAGUAAGGUGUGUGCCUCUGGGAAGACAGGAGUCGGAAGCCAAGGUGUGUGGCAACAGUCUGGAAGAGAGCUUUUGGUAAUCAUACCGUCUUCAGUGACAAGGCAACAAUGCUGUCUCUUGCGGUCGCACUAGUGUGGAAUUCUCGGGUGUCAAGG
B7: ENSMUSG00000031028.481|Tub (ssRNA)
RNA: GGGAGUUCUACAGUCCGACGAUCGCUUCGAUAUCCGCAUGCUAUGAGCAGGCGACUGUCAAGGAAGUGUGUUGUCAGUUCACUGGAGGAGGAGCUGAGAUGUGCACCCUUUUAAAUGAACAUGGGGUGGUGAUGGUGCCUUAACAAUCUUGACACUAAGGUGAAGCAAGCAAGUAAGGUGUGUGCCUCUGGGAAGACAGGAGUCGGAAGCCAAGGUGUGUGGCAACAGUCUGGAAGAGAGCUUUUGGUAAUCAUACCGUCUUCAGUGACAAGGCAACAAUGCUGUAAAGUGGGUUUGUUUGGUCUCUUGCGGUCGCACUAGUGUGGAAUUCUCGGGUGUCAAGG
B8: ENSMUSG00000031028.483|Tub (ssRNA)
RNA: GGGAGUUCUACAGUCCGACGAUCGCUUCGAUAUCCGCAUGCUAUGUCAAGGAAGUGUGUUGUCAGUUCACUGGAGGAGGAGCUGAGAUGUGCACCCUUUUAAAUGAACAUGGGGUGGUGAUGGUGCCUUAACAAUCUUGACACUAAGGUGAAGCAAGCAAGUAAGGUGUGUGCCUCUGGGAAGACAGGAGUCGGAAGCCAAGGUGUGUGGCAACAGUCUGGAAGAGAGCUUUUGGUAAUCAUACCGUCUUCAGUGACAAGGCAACAAUGCUGUAAAGUGGGUUUGUUUGGUUUUGUUUUUUCUCUCUUGCGGUCGCACUAGUGUGGAAUUCUCGGGUGUCAAGG
B9: ENSMUSG00000031028.480|Tub (ssRNA)
RNA: GGGAGUUCUACAGUCCGACGAUCGCUUCGAUAUCCGCAUGCUAUGGUUCUGAGCAGGCGACUGUCAAGGAAGUGUGUUGUCAGUUCACUGGAGGAGGAGCUGAGAUGUGCACCCUUUUAAAUGAACAUGGGGUGGUGAUGGUGCCUUAACAAUCUUGACACUAAGGUGAAGCAAGCAAGUAAGGUGUGUGCCUCUGGGAAGACAGGAGUCGGAAGCCAAGGUGUGUGGCAACAGUCUGGAAGAGAGCUUUUGGUAAUCAUACCGUCUUCAGUGACAAGGCAACAAUGCUGUAAAGUGGGUUUGCUCUUGCGGUCGCACUAGUGUGGAAUUCUCGGGUGUCAAGG
B10: ENSMUSG00000031028.484|Tub (ssRNA)
RNA: GGGAGUUCUACAGUCCGACGAUCGCUUCGAUAUCCGCAUGCUAGGAAGUGUGUUGUCAGUUCACUGGAGGAGGAGCUGAGAUGUGCACCCUUUUAAAUGAACAUGGGGUGGUGAUGGUGCCUUAACAAUCUUGACACUAAGGUGAAGCAAGCAAGUAAGGUGUGUGCCUCUGGGAAGACAGGAGUCGGAAGCCAAGGUGUGUGGCAACAGUCUGGAAGAGAGCUUUUGGUAAUCAUACCGUCUUCAGUGACAAGGCAACAAUGCUGUAAAGUGGGUUUGUUUGGUUUUGUUUUUUCUUUCUCUCUCUUGCGGUCGCACUAGUGUGGAAUUCUCGGGUGUCAAGG
B11: ENSMUSG00000031028.482|Tub (ssRNA)
RNA: GGGAGUUCUACAGUCCGACGAUCGCUUCGAUAUCCGCAUGCUAGGCGACUGUCAAGGAAGUGUGUUGUCAGUUCACUGGAGGAGGAGCUGAGAUGUGCACCCUUUUAAAUGAACAUGGGGUGGUGAUGGUGCCUUAACAAUCUUGACACUAAGGUGAAGCAAGCAAGUAAGGUGUGUGCCUCUGGGAAGACAGGAGUCGGAAGCCAAGGUGUGUGGCAACAGUCUGGAAGAGAGCUUUUGGUAAUCAUACCGUCUUCAGUGACAAGGCAACAAUGCUGUAAAGUGGGUUUGUUUGGUUUUGUUCUCUUGCGGUCGCACUAGUGUGGAAUUCUCGGGUGUCAAGG
B12: ENSMUSG00000031028.479|Tub|35:40;147:153;184:190 (ssRNA)
RNA: GGGAGUUCUACAGUCCGACGAUCGCUUCGAUAUCCGCAUGCUACUCCCAUGGUUCUGAGCAGGCGACUGUCAAGGAACACACAUGUCAGUUCACUGGAGGAGGAGCUGAGAUGUGCACCCUUUUAAAUGAACAUGGGGUGGUGAUGGUGCCUUAACAAUCUUGACACUAAGGUGAAGCAAGCAAGUAAGCACACACCCUCUGGGAAGACAGGAGUCGGAAGCCAAGCACACACGCAACAGUCUGGAAGAGAGCUUUUGGUAAUCAUACCGUCUUCAGUGACAAGGCAACAAUGCUGUAAAGUGCUCUUGCGGUCGCACUAGUGUGGAAUUCUCGGGUGUCAAGG
B13: ENSMUSG00000031028.482|Tub|17:22;129:135;166:172 (ssRNA)
RNA: GGGAGUUCUACAGUCCGACGAUCGCUUCGAUAUCCGCAUGCUAGGCGACUGUCAAGGAACACACAUGUCAGUUCACUGGAGGAGGAGCUGAGAUGUGCACCCUUUUAAAUGAACAUGGGGUGGUGAUGGUGCCUUAACAAUCUUGACACUAAGGUGAAGCAAGCAAGUAAGCACACACCCUCUGGGAAGACAGGAGUCGGAAGCCAAGCACACACGCAACAGUCUGGAAGAGAGCUUUUGGUAAUCAUACCGUCUUCAGUGACAAGGCAACAAUGCUGUAAAGUGGGUUUGUUUGGUUUUGUUCUCUUGCGGUCGCACUAGUGUGGAAUUCUCGGGUGUCAAGG
B14: ENSMUSG00000031028.479|Tub (ssRNA)
RNA: GGGAGUUCUACAGUCCGACGAUCGCUUCGAUAUCCGCAUGCUACUCCCAUGGUUCUGAGCAGGCGACUGUCAAGGAAGUGUGUUGUCAGUUCACUGGAGGAGGAGCUGAGAUGUGCACCCUUUUAAAUGAACAUGGGGUGGUGAUGGUGCCUUAACAAUCUUGACACUAAGGUGAAGCAAGCAAGUAAGGUGUGUGCCUCUGGGAAGACAGGAGUCGGAAGCCAAGGUGUGUGGCAACAGUCUGGAAGAGAGCUUUUGGUAAUCAUACCGUCUUCAGUGACAAGGCAACAAUGCUGUAAAGUGCUCUUGCGGUCGCACUAGUGUGGAAUUCUCGGGUGUCAAGG

Sequence of TDP-43 (Q13148 whole entry): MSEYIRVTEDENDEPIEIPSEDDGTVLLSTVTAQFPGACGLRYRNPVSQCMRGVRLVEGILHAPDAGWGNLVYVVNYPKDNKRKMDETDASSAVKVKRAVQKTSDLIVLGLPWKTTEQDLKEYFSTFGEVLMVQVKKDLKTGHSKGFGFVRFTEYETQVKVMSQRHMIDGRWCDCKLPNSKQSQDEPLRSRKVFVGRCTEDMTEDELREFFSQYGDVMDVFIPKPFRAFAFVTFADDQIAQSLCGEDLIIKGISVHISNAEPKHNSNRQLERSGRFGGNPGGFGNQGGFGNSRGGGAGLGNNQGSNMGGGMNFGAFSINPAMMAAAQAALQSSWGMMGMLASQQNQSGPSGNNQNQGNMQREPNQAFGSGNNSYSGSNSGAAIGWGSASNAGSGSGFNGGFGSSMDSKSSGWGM

For this assay, the target named is TDP-43 (Homo sapiens, UniProt Q13148 1-414). Description: RNA Bind-n-Seq with designed 260-mer pool; 25 mM Tris-HCl, 150 mM KCl, 3 mM MgCl2, BSA (printed 500 mg/mL), 20 units/mL SUPERase IN; pH not stated; 500 nM RNA pool, 1 h, 4 C; TDP-43 5, 50, 500 nM; high values mean tight binding. The note with it: protein: recombinant; tags: SBP (GST cleaved off with PreScission; pGEX-GST-SBP). The procedure, abridged:
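An in vitro-transcribed pool of 260-nt 3′ UTR oligos (500 nM) was incubated for 1 h at 4 °C with recombinant SBP-tagged TDP-43 at 5, 50 or 500 nM held on streptavidin beads. The buffer contained 25 mM Tris-HCl, 150 mM KCl, 3 mM MgCl2, BSA and SUPERase IN. Biotin-eluted bound RNA was sequenced, and binding, R, is each oligo's normalized read abundance in the bound sample over that in input.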
As to B1, the binding signal was 0.142 R (bound/input frequency ratio). For the molecule B2, the binding signal is 0.294 R (bound/input frequency ratio). On to B3, for which the binding signal is 1.41 R (bound/input frequency ratio).

B4: the binding signal is 0.306 R (bound/input frequency ratio).

In the case of B5, the binding signal was 0.319 R (bound/input frequency ratio). Under B6 stands 2.52 R (bound/input frequency ratio). With B7 the figure was 5.19 R (bound/input frequency ratio).

In the case of B8, the binding signal was 3.98 R (bound/input frequency ratio). Under B9 stands 6.51 R (bound/input frequency ratio); under B10, 4.79 R (bound/input frequency ratio).

Regarding B11, the binding signal was 6.54 R (bound/input frequency ratio). With B12, the binding signal is 0.829 R (bound/input frequency ratio). As to B13, the binding signal was 1.47 R (bound/input frequency ratio). Under B14 stands 6.66 R (bound/input frequency ratio).

Values taken from PMC12864922, “TDP-43 directly inhibits mRNA accumulation in neurites through modulation of mRNA stability”.
